Compound activity from PubChem BioAssay.
DUX4 inh: blocks DUX4-driven transcriptional activation; AID 1224904; hit rate 0.8% among 37,000; 293T-iDUX4 ZSCAN4-Gaussia luciferase reporter, 24 h; stronger effect = lower value; activity change, negative = inhibition, % (test concentration not listed);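 active = mean inhibition of at least 10% in the main channel, exceeding the control channel by a set limit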;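 also: 0% = median of neutral control wells and -100% = median of positive control wells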
The depositor's hits bear a star; ! = a repeat was not active. Many of the other results were omitted from the sample, so hits are more common in it than they were.

SMILES	DUX4 inh
O=C(C[C@@H]1C[C@@H]2c3cc(NC(=O)NC4CCCC4)ccc3O[C@@H]2[C@@H](CO)O1)NCc1ccc(-c2ccccc2)cc1	0
C[C@H](CO)N1C[C@H](C)[C@H](CN(C)Cc2cccc3c2OCCCO3)OCc2ccccc2-c2ccccc2C1=O	-1
CN1CCCCN2[C@H](C1)[C@H](c1ccc(C#Cc3ccccc3F)cc1)[C@@H]2CO	-6
C[C@H]1CN([C@@H](C)CO)C(=O)c2c(c3ccccc3n2C)-c2ccccc2CO[C@H]1CN(C)C	6
CC(C)CC#Cc1ccc([C@@H]2[C@H](CO)N3CCCCN(S(=O)(=O)Cc4ccccc4)C[C@@H]23)cc1	2
C[C@@H]1CN([C@@H](C)CO)C(=O)c2c(c3ccccc3n2C)-c2ccccc2CO[C@@H]1CN(C)C	-7
CCCNC(=O)N1CC(=O)N2[C@H](CO)[C@H](c3ccc(C#Cc4ccccc4)cc3)[C@@H]2C1	0
CCCNC(=O)N1CC2(CN(C(=O)CCC)C2)c2c(n(C)c3cc(OC)ccc23)[C@H]1CO	22
Cc1cccc(S(=O)(=O)N2CCCCN3[C@@H](CO)[C@H](c4ccc(-c5ccncc5)cc4)[C@@H]3C2)c1	-5
COCC(=O)N1[C@@H]2c3ccc(C4=CCCCC4)c(=O)n3C[C@@H]2[C@@H](CO)[C@@H]1C(=O)N1CCCCC1	-2
CN1c2ccc(-c3ccccc3)cc2[C@@H]2[C@@H](CCN2C(=O)Cc2cccnc2)[C@@H]1CO	10
CCS(=O)(=O)N[C@@H]1CC[C@@H](CC(=O)Nc2ccc(-c3ccccc3)cc2)O[C@@H]1CO	5
C[C@@H]1CN([C@H](C)CO)C(=O)c2c(c3ccccc3n2C)-c2ccccc2CO[C@H]1CN(C)Cc1ccccc1C(F)(F)F	-49*
O=C1[C@H](Cc2ccc(C(F)(F)F)cc2)CCn2cc(nn2)COC[C@H]2CCCCN12	-3
O=C(C[C@H]1C[C@H]2c3cc(NC(=O)Nc4ccc(C(F)(F)F)cc4)ccc3O[C@H]2[C@H](CO)O1)NCc1ccc2c(c1)OCO2	-6
C[C@H](CO)N1C[C@H](C)[C@H](CN(C)S(=O)(=O)c2cccc(F)c2)OCc2ccccc2-c2ccccc2C1=O	-21*
CC=Cc1ccc2n(c1=O)C[C@H]1[C@H](CO)[C@@H](C(=O)NCCOC)[C@@H]2N1Cc1ccccc1OC (mixture of isomers)	-9
CN1c2ccc(-c3cccc(F)c3)cc2[C@H]2[C@H](CCN2C(=O)c2ccccc2F)[C@H]1CO	-45*
CCCN1[C@@H]2c3ccc(-c4ccc(OC)cc4)c(=O)n3C[C@H]1[C@H](CO)[C@H]2C(=O)NCC	3
COc1ccc(S(=O)(=O)N2CCCCN3[C@H](CO)[C@@H](c4ccc(C5=CCCC5)cc4)[C@@H]3C2)cc1	1
CN1c2ccc(Br)cc2[C@@H]2[C@@H](CCN2S(=O)(=O)c2ccccc2F)[C@H]1CO	3
C[C@H](CO)N1C[C@H](C)[C@@H](CN(C)S(C)(=O)=O)OCc2ccccc2-c2c(n(C)c3ccccc23)C1=O	17
CO[C@H]1CC[C@H]2CCOc3ccc(C#N)cc3C(=O)N(C)[C@@H](C)C(=O)N(C)C[C@H]1O2	-2
N#Cc1ccc(-c2ccc([C@H]3[C@H]4CN(C(=O)Nc5ccc(F)cc5)CCCCN4[C@H]3CO)cc2)cc1	39
COc1ccc(C#Cc2ccc3c(c2)[C@@H]2[C@@H](CCN2C(=O)c2ccccc2F)[C@H](CO)N3C)cc1	4
SMILES	DUX4 inh
Cc1cccc(S(=O)(=O)N2CCCCN3[C@H](CO)[C@H](c4ccc(-c5ccncc5)cc4)[C@H]3C2)c1	-7
CCCNC(=O)N1C[C@@H]2N[C@H](C1)C2c1ccc(-c2cccc(F)c2)cc1 (stereo partly drawn)	-43*!
CCCC#Cc1ccc([C@H]2[C@H]3CN(C(=O)Nc4ccccc4)CC(=O)N3[C@H]2CO)cc1	13
CC(=O)N1CCCCN2[C@H](C1)[C@H](c1ccc(C#Cc3ccccc3F)cc1)[C@@H]2CO	-7
C(=C\c1ccc(C2[C@@H]3CN(Cc4ccccn4)C[C@H]2N3)cc1)/c1ccccc1 (stereo partly drawn)	-32*
C[C@H](CO)N1C[C@H](C)[C@@H](CN(C)C(=O)Nc2ccccc2C(F)(F)F)OCc2ccccc2-c2ccccc2C1=O	17
CCN1[C@@H]2c3ccc(-c4ccncc4)c(=O)n3C[C@@H]2[C@@H](CO)[C@@H]1C(=O)NCCc1cn(C)cn1	1
COC(=O)C[C@H]1CC[C@H]2[C@@H](COc3ccc(NC(=O)CN(C)C)cc3C(=O)N2C)O1	-2
C[C@@H]1CN([C@H](C)CO)C(=O)c2c(c3ccccc3n2C)-c2ccccc2CO[C@@H]1CN(C)Cc1ccc(C(F)(F)F)cc1	-43*
CO[C@H]1CN(C)C(=O)c2ccc(NC(=O)CC(F)(F)F)cc2OC[C@H](C)N(C(=O)C2CCOCC2)C[C@@H]1C	8
Cc1cccc(-c2ccc([C@H]3[C@@H](CO)N4C(=O)CN(C(=O)c5cnccn5)C[C@H]34)cc2)c1	9
Cc1ccccc1-c1ccc(C2[C@@H]3CN(Cc4ccc5c(c4)OCO5)C[C@H]2N3)cc1 (stereo partly drawn)	-37*!
CC(=O)N(C)C[C@@H]1[C@@H](c2ccccc2)[C@H](CO)N1C(=O)C1CC1	1
Cc1cccc(S(=O)(=O)N2CCCCN3[C@H](C2)[C@H](c2ccc(C#C[C@@H](C)O)cc2)[C@@H]3CO)c1	4
O=C(c1cccnc1)N1CC[C@@H]2[C@H]1c1cc(C#Cc3cccnc3)ccc1N[C@@H]2CO	-18*
C[C@H](CO)N1C[C@H](C)[C@H](CN(C)C(=O)Nc2ccc3c(c2)OCO3)Oc2c(NC(=O)c3cnccn3)cccc2C1=O	1
C[C@H](NC(=O)C[C@@H]1C[C@H]2c3cc(NC(=O)Nc4ccc(C(F)(F)F)cc4)ccc3O[C@H]2[C@H](CO)O1)c1ccccc1	-14*
COc1ccc(NC(=O)Nc2ccc3c(c2)[C@H]2C[C@@H](CC(=O)N[C@@H](C)c4ccccc4)O[C@H](CO)[C@H]2O3)cc1	1
CCS(=O)(=O)N1CCCCN2[C@H](CO)[C@H](c3ccc(-c4ccccc4C)cc3)[C@H]2C1	-5
COc1cccc(CN2CCCCN3[C@@H](CO)[C@@H](c4ccc(-c5ccccc5OC)cc4)[C@@H]3C2)c1	3
C/C=C/c1ccc(C2[C@@H]3CN(C(=O)Cc4ccccc4)C[C@H]2N3)cc1 (stereo partly drawn)	8
COc1ccc(NC(=O)Nc2ccc3c(c2)C(=O)N([C@@H](C)CO)C[C@H](C)[C@@H](CN(C)C(=O)NC2CCCCC2)OCCCC[C@H](C)O3)cc1	3
O=C1CNC[C@@H]2[C@H](c3ccc(C#CC4CCCCC4)cc3)[C@@H](CO)N12	2
COc1ccc(NC(=O)Nc2ccc3c(c2)[C@H]2C[C@@H](CC(=O)NCCc4ccccc4)O[C@@H](CO)[C@H]2O3)cc1	-1
C/C=C/c1ccc([C@@H]2[C@@H](CO)N3CCCCN(S(=O)(=O)c4ccc(F)cc4)C[C@@H]23)cc1	-3
SMILES	DUX4 inh
O=C(c1cccc(F)c1)N1CC[C@@H]2[C@H]1c1cc(-c3ccccc3F)ccc1N[C@@H]2CO	1
O=S(=O)(c1ccc(F)cc1)N1CCCCN2[C@@H](CO)[C@H](c3ccc(C#CC4CC4)cc3)[C@@H]2C1	-26*
O=S(=O)(Cc1ccccc1)N1CCCCN2[C@H](CO)[C@@H](c3ccc(-c4ccc(F)cc4)cc3)[C@@H]2C1	-32*
CC(C)(O)C#Cc1ccc([C@H]2[C@@H](CO)N3CCCCN(C(=O)c4ccc(F)cc4)C[C@H]23)cc1	-5
O=C(c1cccnc1)N1C[C@@H]2[C@H](c3ccccc31)[C@@H](CO)N2C(=O)Nc1ccccc1F	4
COc1ccc(CN2CC3(CCN(C(=O)c4ccccc4)CC3)c3c([nH]c4cc(OC)ccc34)[C@@H]2CO)cc1	-2
CC(C)(O)C#Cc1ccc([C@H]2[C@@H](CO)N3CCCCN(C(=O)c4ccc(F)cc4)C[C@@H]23)cc1	7
